# Assay results as given in PMC4336329 (PLoS ONE, 2015).
# The campaign covered roughly 310,000 compounds. About 14,000 (4.5%) showed an effect of 50% or more. The effect is printed as a negative number. This excerpt belongs to a sample that is enriched for strong results.
# Target: human ether-à-go-go-related gene (hERG) potassium channel (human, UniProt Q12809)
# Assay: primary screen, population patch clamp on CHO cells stably expressing hERG; higher = less effect of the substance
# 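Also: peak tail current of the secondary pulse compared with the same well before compound.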
# human ether-à-go-go-related gene (hERG) potassium channel, sequence (Q12809 whole entry, looked up): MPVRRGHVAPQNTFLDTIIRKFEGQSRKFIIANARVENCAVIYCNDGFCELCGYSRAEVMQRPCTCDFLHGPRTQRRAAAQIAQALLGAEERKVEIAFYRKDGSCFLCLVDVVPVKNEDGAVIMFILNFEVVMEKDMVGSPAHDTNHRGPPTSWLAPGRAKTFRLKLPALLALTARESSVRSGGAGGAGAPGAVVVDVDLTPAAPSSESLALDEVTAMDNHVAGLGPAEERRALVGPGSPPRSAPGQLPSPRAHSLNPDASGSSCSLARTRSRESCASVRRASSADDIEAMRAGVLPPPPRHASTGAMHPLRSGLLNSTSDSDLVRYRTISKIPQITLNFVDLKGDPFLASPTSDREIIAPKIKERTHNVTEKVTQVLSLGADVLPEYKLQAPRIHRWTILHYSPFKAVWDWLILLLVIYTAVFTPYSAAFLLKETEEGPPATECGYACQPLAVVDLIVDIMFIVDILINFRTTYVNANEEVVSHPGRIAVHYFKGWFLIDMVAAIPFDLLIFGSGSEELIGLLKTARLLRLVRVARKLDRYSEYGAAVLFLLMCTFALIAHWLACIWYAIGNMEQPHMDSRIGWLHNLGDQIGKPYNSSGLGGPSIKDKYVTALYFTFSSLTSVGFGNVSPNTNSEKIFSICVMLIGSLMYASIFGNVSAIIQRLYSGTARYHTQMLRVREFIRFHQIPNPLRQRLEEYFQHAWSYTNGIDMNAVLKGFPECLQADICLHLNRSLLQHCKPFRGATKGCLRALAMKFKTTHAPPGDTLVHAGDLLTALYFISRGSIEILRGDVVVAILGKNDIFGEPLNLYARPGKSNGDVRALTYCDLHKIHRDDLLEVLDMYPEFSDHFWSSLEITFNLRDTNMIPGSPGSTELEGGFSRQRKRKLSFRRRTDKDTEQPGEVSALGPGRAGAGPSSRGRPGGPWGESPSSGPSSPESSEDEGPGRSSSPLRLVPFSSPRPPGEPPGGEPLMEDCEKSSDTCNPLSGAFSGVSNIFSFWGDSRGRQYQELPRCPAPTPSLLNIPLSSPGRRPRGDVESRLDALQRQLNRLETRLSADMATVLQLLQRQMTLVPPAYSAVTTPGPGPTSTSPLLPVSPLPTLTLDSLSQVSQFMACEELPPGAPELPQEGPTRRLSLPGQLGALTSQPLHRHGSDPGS
row,Structure (SMILES),"hERG current change (%, negative = inhibition) at 10uM [%]"
1,c1ccc(CNc2nc(-c3ccccn3)nc3ccccc23)cc1,-43.5
2,CC(=O)c1cc(CN2CCC(n3nccc3NC(=O)c3ccccc3C)CC2)cs1,-57.8
3,CCOC(=O)c1c(-c2ccc(OC)cc2)oc2ccc(O)cc12,13.1
4,Fc1ccc(OCCOCCN2CCCC2)cc1,-12.6
5,O=C1CC(c2ccco2)CC(O)=C1C=NCCO (stereo not shown),7.61
6,COCCNC(=O)c1onc(CSc2nc3ccccc3[nH]2)c1C(=O)NCCOC,-14.3
7,Cc1ccc2c(c1)N(CC(=O)NCc1cccs1)C(=O)CO2,5.4
8,Cc1c(CN2CCCC(CO)(Cc3cccc(Cl)c3)C2)cnn1C (stereo not shown),-11.2
9,CC(C)CCn1nnnc1C(c1ccc(F)cc1)N1CCC(C(N)=O)CC1 (stereo not shown),-21.4
10,COc1ccc2cc(CN(Cc3cccs3)Cc3nnnn3Cc3ccccc3)c(=O)[nH]c2c1,-11.3
11,Cc1ccccc1NC(=O)CSc1nc(N)c(C#N)c(-c2cccs2)c1C#N,6
12,C=CCc1ccccc1OCC(O)CN(CC)CC.Cl (stereo not shown),-30.5
13,O=C(CSc1nnnn1-c1ccccc1)Nc1ccc(Cl)cn1,2.66
14,CCOc1ccc2[nH]c3c(NCCCOC)ncnc3c2c1,-10
15,N#CC[C@H](Cc1ccccc1)N1CCN(Cc2ccccc2)CCC1=O,-24
16,CN(CC(=O)Nc1ccc(Cl)c(C(F)(F)F)c1)C(=O)c1cn2ccccc2n1,-61.9
17,Cc1ccc(-n2ncc3c2CC(C)(C)CC3NC(=O)CCc2ccc(=O)[nH]n2)cc1 (stereo not shown),-11.2
18,COc1ccc2oc(=O)c(C(=O)N3CCc4ccccc43)cc2c1,15.8
19,Cc1nnc(SCC(=O)Nc2ncc(Cl)cc2Cl)n1Cc1ccccc1,-15.6
20,Cc1ccc(C)c(NC(=O)CN2C(=O)CNC2=O)c1,0.955
21,CCN(CC(=O)NCc1ccc(F)cc1)CC(=O)Nc1ccccc1-c1ccccc1,-16
22,O=C(CN1CCC(n2nnc3cc(F)ccc32)CC1)Nc1ccccc1N1CCOCC1,-66.6
23,COc1ccc(C(=O)C2CCCN(Cc3ccc4nonc4c3)C2)cc1F (stereo not shown),-41.1

row,Structure (SMILES),"hERG current change (%, negative = inhibition) at 10uM [%]"
1,O=C(Cc1ccc(F)cc1)N/N=C/c1ccncc1,-8.56
2,COc1cc(/C=N/NC(=O)CCN2CCN(Cc3ccccc3)CC2)cc(OC)c1OC,-29.2
3,CC1CCN(c2nc(CN3CCCCC3)nc3scc(-c4ccccc4)c23)CC1,-75.5
4,Cc1ccc(C(=O)c2ccccc2C(=O)OCC(=O)NCCc2ccccc2)cc1,-52.5
5,CCOC(=O)C1=C(CN2CCN(C(=O)c3ccco3)CC2)NC(=O)NC1c1ccc(Cl)cc1 (stereo not shown),-35
6,Cn1cnc2c1c(=O)n(Cc1ccc(F)cc1Cl)c(=O)n2C,5.82
7,Cl.O=C1CSC(c2ccc([N+](=O)[O-])cc2)N1CCN1CCCCC1 (stereo not shown),-94.9
8,Cc1ccc2c(C)c(C(=O)Nc3ccc(S(N)(=O)=O)cc3)oc2c1C,31.2
9,S=C(NC1CCCCC1)N1CCc2ccccc2C1,-5.33
10,COc1cc(CN2CCN(CC3CC3)CC2CCO)cc(OC)c1 (stereo not shown),2.79
11,COC(=O)COc1ccc(S(=O)(=O)Nc2ccc(NC(C)=O)cc2)cc1C,19.8
12,CCCN(CCC)CCNC(=O)c1cc2c(C)nc3ccccc3c2o1,-29.7
13,Cc1cc(CN(C)Cc2ccc(OCC(O)CN(C)Cc3ccccc3)cc2)on1 (stereo not shown),-4.84
14,CC(C)(O)C#Cc1ccc(C(=O)Nc2ccc3c(c2)OCO3)s1,22.7
15,N#Cc1ccc(C2=CC(=O)C[C@H](c3ccc(Cl)cc3)C2)cc1,-71.9
16,NC(=O)c1ccc(-n2nnnc2SCC(=O)Nc2ccccc2-c2ccccc2)cc1,-58.1
17,Cc1oc(-c2cccc(Cl)c2)nc1CN1CCC(C(=O)N2CCN(c3ccccc3F)CC2)CC1,-69.1
18,COC(=O)C1=C(C)N(Cc2ccccc2)C(=O)N[C@H]1c1ccco1,5.95
19,CC(C)(C)c1nnc(NC(=O)c2cc(-c3ccccc3)nc3ccccc23)s1,17.3
20,COc1cc(C(=O)Nc2ccc3c(c2)OCCO3)ccc1OC(F)F,-5.02
21,O=C1CCCC(O)=C1C(C#Cc1ccccc1)C1=C(O)CCCC1=O,-17.9
22,COc1ccc(OC)c(Nc2nc(-c3ccccc3O)nc3ccccc23)c1,18.7
23,CC(Sc1nnnn1-c1ccccc1)C(=O)Nc1ccc(Cl)cn1 (stereo not shown),-54.2

row,Structure (SMILES),"hERG current change (%, negative = inhibition) at 10uM [%]"
1,COC(=O)c1nn(-c2c(C)n(C)n(-c3ccccc3)c2=O)cc1O,5.84
2,COc1ccc(-c2sc(Nc3ccccc3)n[n+]2C)c(C)c1C.[Cl-],-1.19
3,COc1cccc(OC)c1OCCCCN1CCCC1,-2.47
4,NCCCN1CCN(c2ccccc2)CC1,-8.45
5,Cc1ccc(C2c3[nH]c4ccccc4c3C[C@H]3C(=O)N(c4ccccc4C(=O)NCCN4CCOCC4)C(=O)N23)cc1 (stereo partly shown),-24.9
6,Cc1cc2cc(OCc3ccccc3)ccc2n1C,18
7,CCCNC(=O)N1CCC(C(=O)c2cccc(F)c2)CC1,-10.9
8,O=C(CCn1cnnn1)Nc1cccc(F)c1,21.3
9,CCCOc1ccc(/C=N/NC(=S)Nc2ccccc2[N+](=O)[O-])c(O)c1,24.3
10,CCOC(=O)N1CCN(C(=O)CSc2nc3c([nH]c4ccccc43)c(=O)n2CCOC)CC1,-65.1
11,COc1ccc(OC)c(CCNC(=O)c2ccc3c(=O)[nH]c4c(C(=O)NC(C)C)sc(=S)n4c3c2)c1,21.2
12,CC(CN1CCOCC1)C(=O)c1ccccc1.Cl (stereo not shown),8.47
13,Cc1nonc1OCCNc1ccc([N+](=O)[O-])cc1,-40.7
14,O=C(c1cc2ccccc2o1)N1CCN(Cc2ccc3c(c2)OCO3)CC1,-22.1
15,COc1ccccc1/C=C/C(=O)NCC(=O)N/N=C(/C)c1ccco1,7.74
16,CC(Sc1nnc(C2CCCCC2)n1N)C(=O)NCc1ccc2c(c1)OCO2 (stereo not shown),3.2
17,CCCCCn1c(=O)c(C(=O)NCc2ccncc2)c(O)c2ccccc21,-53.7
18,Cc1cccc(N(C(=O)CNC(=O)c2ccco2)C(C(=O)NCC2CCCO2)c2ccccc2)c1 (stereo not shown),9.57
19,COc1ccc(N2CC(O)(c3ccc(F)cc3)[N+]3=C2CCCC3)cc1.[Br-] (stereo not shown),-3.37
20,O=S(=O)(c1ccc(SCc2ccc(Cl)cc2)nc1)N1CCCC1,-8.21
21,COc1cc(/C=C/c2ccc(O)cc2)cc(OC)c1,-2.2
22,CC(=O)CC(=O)NC(=NC1CCCCC1)Nc1nc(C)cc(C)n1,7.01
23,CC(C)Cn1c(N)c(C(=O)COC(=O)c2cc(C(F)(F)F)nc3c(C(F)(F)F)cccc23)c(=O)n(C)c1=O,7.27

row,Structure (SMILES),"hERG current change (%, negative = inhibition) at 10uM [%]"
1,NC1=C([N+](=O)[O-])C(c2ccc3c(c2)OCO3)c2c(c3ccccc3oc2=O)O1 (stereo not shown),-21.3
2,CCN(C)Cc1c(C(=O)N2CCc3ccccc3C2)nc2ccc(Cl)cn12,-31.1
3,COc1ccc(Cc2nnc(SCC(=O)N3CCCC3)o2)cc1,2.54
4,COC(=O)c1[nH]c2ccccc2c1NC(=O)C(C)N1CCOCC1 (stereo not shown),9.7
5,Fc1ccccc1-c1csc(=Nc2cccnc2)n1CCCn1ccnc1,-60.1
6,O=C(CN1CCN(C(=O)c2ccccc2)CC1)Nc1ccc(Cl)cc1F,-71
7,C[C@H]1C=C(C(=O)N2CCN(Cc3ccc4c(c3)OCO4)CC2)O[C@@H](OCc2ccc(CO)cc2)C1,-70.7
8,Br.CCOC(=O)Cn1c(=N)n(Cc2ccccc2)c2ccccc21,-34.6
9,O=C(NC1CCN(C(=O)Nc2ccccc2)CC1)C1CCCCC1,-7.88
10,Cc1ccccc1C(=O)c1cccn1CC(=O)NCCCN1CC(C)CC(C)C1 (stereo not shown),-72.1
11,O=C(c1ccc2c3c(cccc13)CC2)C1CCCN(Cc2ccc(OCCO)cc2)C1 (stereo not shown),-70.4
12,O=C(Nc1ccccc1Cl)c1cc(S(=O)(=O)N2CCOCC2)cs1,-9.07
13,CCC(C)(C)C1CCC(NC(=O)N2CCN(c3ccccc3O)CC2)CC1 (stereo not shown),-6.84
14,CN(C)S(=O)(=O)c1ccc(Cl)c(NC(=O)CN2CCCC2)c1,11.5
15,O=C(Nc1ccc2c(c1)OCO2)c1cccc(S(=O)(=O)N2CCCC2)c1,-15.9
16,O=S(=O)(c1ccc(Br)cc1Cl)N1CC[NH+](CCO)CC1.[Cl-],3.35
17,CSc1ccc(/C=C(\NC(=O)c2ccc(C)cc2)C(=O)Nc2cccc(C)c2)cc1,15.6
18,CC(C(=O)Nc1ccccc1)N(C)Cc1cccs1 (stereo not shown),8.67
19,CSc1nc(C(=O)N2CCc3c([nH]c4ccccc34)C2c2ccccn2)cs1 (stereo not shown),-4.85
20,O=C(CSc1nnc2c(Cl)cc(Cl)cn12)N1CCN(c2ccc(F)cc2)CC1,-51.5
21,Cc1ccc(N(Cc2ccc(C(=O)NCCSc3ccccn3)cc2)S(C)(=O)=O)cc1C,-4.82
22,COc1ccccc1N1CCN(CC(=O)NCc2ccc(Cl)cc2)CC1,-0.607
